Results published in the supplement of paper PMC6555819.

What was measured:
Test in all cases: PBM binding z-score (relative to random genomic background probes); higher = stronger binding; sequences stand for … in GC…GCGATTGACAGCGTAGAATGAAGG
[1] = tested on: FXR:RXRa (NR concentration 270 nM, RXRa partner concentration 90 nM)
Summary of the method: (§1)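 Each nuclear receptor dimer, without ligand, was incubated for 1 h on custom Agilent 4×180K protein-binding microarrays. Binding was detected with antibodies against each partner (one per run), and scanned fluorescence was regression-normalized. The binding z-scores are referenced to random human genomic background probes.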

[2] = tested on: LXRa:RXRa (NR concentration 270 nM, RXRa partner concentration 90 nM)
Summary of the method: as §1

[3] = tested on: LXRa homodimer (NR concentration 270 nM)
Summary of the method: as §1

[4] = tested on: LXRb:RXRa (NR concentration 270 nM, RXRa partner concentration 90 nM)
Summary of the method: as §1

[5] = tested on: LXRb homodimer (NR concentration 270 nM)
Summary of the method: as §1

[6] = tested on: PPARa:RXRa (NR concentration 270 nM, RXRa partner concentration 90 nM)
Summary of the method: as §1

[7] = tested on: PPARg:RXRa (NR concentration 180 nM, RXRa partner concentration 90 nM)
Summary of the method: as §1

[8] = tested on: PPARg:RXRa 270nM:90nM, anti-RXR (NR concentration 270 nM, RXRa partner concentration 90 nM)
Summary of the method: as §1

[9] = tested on: PPARg:RXRa 30nM:10nM, anti-RXR (NR concentration 30 nM, RXRa partner concentration 10 nM)
Summary of the method: as §1

[10] = tested on: PPARg:RXRa 90nM:30nM, anti-RXR (NR concentration 90 nM, RXRa partner concentration 30 nM)
Summary of the method: as §1

Sequence | PBM binding z-score [1] | PBM binding z-score [2] | PBM binding z-score [3] | PBM binding z-score [4] | PBM binding z-score [5] | PBM binding z-score [6] | PBM binding z-score [7] | PBM binding z-score [8] | PBM binding z-score [9] | PBM binding z-score [10]
TAGCCTAGGTCAGGCGGGCCAGTATAGTGTCGGC | 1.07 | 0.958 | -0.477 | 0.401 | -0.892 | 1.55 | 0.363 | 0.51 | -0.814 | -0.109
CCTGACGGGTCAAGGTTATAGCACGGGTGGTACG | 4.36 | 2.88 | 0.0717 | 2.21 | -0.369 | 4 | 2.54 | 2.92 | 0.472 | 1.61
CCTACTCGGCCAAGGTCATTGATCAGTCAAAGCA | 3.57 | 3.69 | 2.12 | 3.18 | 0.93 | 3.52 | 1.32 | 2.35 | 0.335 | 1.69
CCTACCGGGCCACGAAAGGTCATTGATTCAGTGA | 3.59 | 5.17 | 5.04 | 4.36 | 0.399 | 4.26 | 1.96 | 2.98 | 0.636 | 1.92
CCTACTTGGTCAAGGTCACACACGCTATAGGTAC | 4.25 | 4.24 | 2.32 | 4.05 | 1.7 | 4.33 | 3.75 | 3.87 | 1.38 | 2.72
CGTCCAAGGTCAATGCTAGGTCAGTCAAAGCATT | 6.9 | 5.33 | 3 | 4.39 | 0.815 | 4.98 | 4 | 4.84 | 1.11 | 3.32
AGAACGAGGGCACGTTGAGTTGATAGCAGAGTAG | 0.758 | 0.705 | -0.372 | 0.249 | -0.789 | 2.23 | 2.19 | 1.42 | 0.235 | 0.958
ACTTACGGGTCAACGAGATTATAGCACGCGTATA | 6.86 | 4.16 | 0.415 | 3.82 | 1.09 | 5.71 | 5.29 | 5.21 | 2.2 | 4.07
TGTCGGAGGACACGAAAGGTCAGAGCTCGACATC | 3.25 | 3.96 | 2.69 | 3.16 | 0.015 | 3.69 | 1.62 | 2.54 | 0.799 | 1.53
GGATCGAGGGCAAAGTTGATAGCATCTGTCGACG | 1.65 | 1.21 | -0.00761 | 0.937 | -0.138 | 4.37 | 7.25 | 7.18 | 5.86 | 8.27
TTAATGAGGTTATAAGATCAGGGAACGTTGCAAA | 1.87 | 1.75 | 0.416 | 1.58 | 0.291 | 3.04 | 1.96 | 2.7 | 1.97 | 2.32
GGAACGAGGGCAAGTTGCTAGCAGAGTTTGATGG | 0.687 | 0.359 | -0.44 | 0.0629 | -0.392 | 1.48 | 0.841 | 1.04 | -0.453 | 0.0808
ACTAGCAGGCCAAGTTTGGGTCATTCAAACAAAG | 0.394 | 0.425 | -0.172 | 0.818 | -0.545 | 1.8 | 0.0288 | 0.215 | -0.284 | -0.177
CCGAGTAGGTTATGGGGCTTTCAGGCAACGGTGA | 0.104 | 0.374 | -0.409 | 0.503 | -0.205 | 1.34 | 1.69 | 2.5 | 0.331 | 1.54
ATATGTAAGTTAGCTGGGGTCATTCAGACTAGGC | 4.05 | 3.87 | 1.64 | 4.47 | 0.895 | 4.17 | 1.49 | 2.48 | 0.721 | 1.49
TCGATTAGGTTACCAATGGGGCATTCAGCTTTCT | 0.297 | 1.49 | -0.396 | 1.29 | -0.254 | 1.21 | -0.163 | 1.5 | 2.68 | 2.26
AGAATGAGGATATTAAGATCAGGGAATTGCGGTC | -0.251 | -0.424 | 0.0165 | -0.53 | -0.355 | -0.323 | 0.311 | -0.0295 | -0.0325 | -0.182
AGAATGAGGTTAAGATCATGGAAACAGAATACAT | 2.01 | 1.71 | -0.0716 | 1.88 | -0.112 | 3.44 | 2.5 | 2.38 | 0.804 | 1.82
TCTTGTAGATCAGCAAGTTAAGAAAGCTGGCCAA | -0.13 | -0.113 | -0.739 | -0.0484 | -0.743 | 0.316 | -0.599 | 1.24 | 2.5 | 1.78

Sequence | PBM binding z-score [1] | PBM binding z-score [2] | PBM binding z-score [3] | PBM binding z-score [4] | PBM binding z-score [5] | PBM binding z-score [6] | PBM binding z-score [7] | PBM binding z-score [8] | PBM binding z-score [9] | PBM binding z-score [10]
CAAACTAGGTCACAGAAGTCAAAGTCCGTGCGTA | 4.23 | 3.17 | 0.883 | 2.77 | 0.529 | 5.49 | 8.96 | 7.26 | 5.36 | 6.93
CCTAGTTGGTCAAGGGCACACACGCTATAGGTAC | 0.355 | 0.541 | 0.134 | 0.385 | -0.148 | 0.682 | 1.51 | 1.57 | 0.541 | 1.26
ATCTCTAGGGAAAGATAGTTCAGTGAATGCAAAT | -0.0344 | 0.192 | 0.0693 | 0.157 | 0.479 | 0.0958 | 0.337 | 0.214 | 0.232 | 0.358
ATATCTAGGTTATCGGGTCATTCAGTTTGCGCAT | 3.27 | 3.47 | 2.2 | 3.33 | 1.83 | 4.98 | 6.91 | 6.17 | 4.2 | 6.24
TCTAGTTGGTCCCGGAGGTCACACACGACGGGTA | 2.88 | 2.9 | 2.37 | 3.18 | 0.951 | 3.55 | 1.68 | 2.9 | 3.06 | 3.11
ATCTCTAGGTAACCATGTTCAGTGAATGCCGAAC | 0.171 | 0.321 | 0.00917 | 0.435 | 0.529 | 0.518 | 0.664 | 0.662 | 0.044 | 0.484
TCATATAGGTAAACAGCTGAAAGTCCGTAAGTTA | 1.09 | 0.759 | 0.185 | 0.758 | -0.215 | 1.37 | 0.75 | 2.36 | 3.9 | 3.19
AGTCAAAGTTAACTAGGTAACGTAAGATTCAGCT | -0.192 | 0.0304 | -0.49 | -0.0459 | -0.318 | 2.16 | 2.33 | 2.5 | 0.593 | 1.89
CGTCCAAGGTCAATGCTAGGTGAGTGAAAGCATT | 5.97 | 4.36 | 0.361 | 3.28 | 0.445 | 4.69 | 3.49 | 4 | 0.812 | 2.99
CGTCCAAGGTCAGCTGGTCAGTGAAAGCGACGTG | 5.24 | 3.28 | -0.407 | 2.31 | -0.208 | 3.99 | 2.08 | 2.85 | 0.432 | 1.47
ATCGCTAGGTAAGACTCAGTTCAGTGAAGAACGC | -0.617 | -0.685 | -0.587 | -0.734 | -0.581 | -0.45 | -0.14 | -0.615 | -0.356 | -0.686
TCTGCTAGTTCAGTTGGTCAGCTAACGAGCTGCC | -0.661 | -0.0879 | -0.708 | -0.52 | 0.193 | 0.1 | -1.03 | 0.545 | 1.27 | 0.794
CGAACGAGGGCATGAGTTGATAGAAAATGCCGAT | 0.363 | 0.324 | -0.393 | 0.256 | -0.832 | 1.58 | 1.42 | 1.33 | 0.36 | 0.956
ACTTACGGGTCATCGAGGTTATAGCACGCGTATA | 6.76 | 4.95 | 0.924 | 4.29 | 0.569 | 5.8 | 5.44 | 5.54 | 2.13 | 4.43
CCGAGTAGGTTATGGGGGATTCAGGCAACGGTGA | 1.01 | 1.49 | 0.84 | 3.36 | 6.87 | 2.55 | 2.34 | 4.36 | 1.98 | 3.77
CCTGCTAGGTCATGGTCAGCTTATCTACAGTATG | 3.54 | 2.53 | 0.0847 | 1.71 | -0.512 | 3.19 | 2.2 | 2.64 | 0.566 | 1.77
ATATGCAGGTTAGCTGGGGTCATTCAGACTAGGC | 4.95 | 5.96 | 3.01 | 4.92 | 0.363 | 4.7 | 2.52 | 3.4 | 0.768 | 2.26
GATACAGGGTCAGCTAGTGGCCAGAGTATGGAAA | 4.54 | 2.31 | -0.558 | 2.21 | -0.762 | 4.49 | 3.55 | 3.25 | 0.61 | 1.77
ATATGTAGGTTAGCTGGGGTCATTCATACTAGGC | 4.61 | 5.73 | 3.67 | 5.14 | 1.97 | 5.1 | 5.98 | 5.23 | 3.12 | 4.83
